Compound activity: PubChem BioAssay, National Center for Advancing Translational Sciences (NCATS)
PI5P4K alpha inh: qHTS for Inhibitors of phosphatidylinositol 5-phosphate 4-kinase (PI5P4K) | Phosphatidylinositol 5-phosphate 4-kinase type-2 alpha (Homo sapiens), P48426 | PI5P4Kalpha enzyme, ADP-Glo luminescence, 60 min; hits give low values | max response, % | 330,000 compounds, 1.2% hits | AID 652105, 2013; active = max response of -50% or lower; inconclusive = between -30% and -50%; inactive = -30% or higher; also: value at the top dose of about 77 µM; % is scaled to controls: 0 for no effect and ±100 for the full control effect
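Enzyme plus substrate dispensed, test compounds pinned in, then ATP (5 microM final) added. After 60 min at RT, ADP-Glo reagent 1 for 45 min and reagent 2 for 30 min preceded luminescence imaging.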
Pol iota inh: qHTS for Inhibitors of Polymerase Iota. DNA polymerase iota (Homo sapiens), Q9UNA4. Pol iota fluorescent replication assay, 10 min. Potency, µM (top dose mostly 115 µM), for inactives: at the top dose activity, negative = inhibition, usual class: inhibitors. 390,000 compounds, 1% hits. AID 588590, 2011; also: potency is read from the fitted curve at half-maximal effect
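Fluorescent replication assay read twice, at 0 min and 10 min after adding 50 nM (final) substrate. Enzyme (10 nM) and compounds were first incubated 15 min at room temperature; enzyme-free buffer wells were negative controls.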
WRN inhibitor: qHTS for Inhibitors of WRN Helicase; WRN helicase unwinding, fluorescent forked duplex, kinetic; Potency, µM (series often up to 114 µM), for inactives: at the highest dose activity change, negative = inhibition, most hits filed as inhibitors; 360,000 compounds, 0.46% hits; also: potency is read from the fitted curve at half-maximal effect; % is scaled to controls: 0 for no effect and ±100 for the full control effect; nearly all actives have a fitted effect of over 55% in size
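Kinetic fluorescence helicase assay: unwinding of a quenched forked DNA duplex (100 nM final) with 2 mM ATP final raises red fluorescence (525/598 nm). Compounds sat 15 min at room temperature with 20 nM WRN beforehand.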
Pol kappa inh: qHTS for Inhibitors of Polymerase Kappa; 400,000 compounds, 0.53% hits; Potency, µM (highest dose often 107 µM), without a hit: at the top dose activity, negative = inhibition, most hits filed as inhibitors; DNA polymerase kappa (Homo sapiens), Q9UBT6; purified Pol kappa, fluorescent DNA synthesis assay, 10 min; also: potency is read from the fitted curve at half-maximal effect; % is scaled to controls: 0 for no effect and ±100 for the full control effect
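50 nM final substrate added after 15 min RT preincubation of 10 nM Pol kappa with compound; fluorescence read at 0 and 10 min.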
POLB inh: qHTS Assay for Inhibitors of DNA Polymerase Beta; Pol beta primer extension/strand displacement, fluorescence kinetic; 340,000 compounds, 1.3% hits; Potency, µM (series often up to 114 µM), without a hit: at the highest dose activity change, negative = inhibition, actives largely listed as inhibitors; also: potency is read from the fitted curve at half-maximal effect; % is scaled to controls: 0 for no effect and ±100 for the full control effect
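Kinetic readout of DNA synthesis with strand displacement by Pol beta. Compound and 10 nM enzyme sit 15 min at room temperature; 50 nM substrate starts the reaction, read immediately and at 10 min.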
Pol eta inh: qHTS for Inhibitors of Polymerase Eta | DNA polymerase eta (Homo sapiens), Q9Y253 | recombinant Pol eta, fluorescent DNA replication assay | Potency, µM (doses to about 114 µM), without a hit: top-dose activity change, negative = inhibition, most hits filed as inhibitors | 390,000 compounds, 1.2% hits | AID 588591, 2011; also: potency is read from the fitted curve at half-maximal effect; % is scaled to controls: 0 for no effect and ±100 for the full control effect
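Fluorescent replication assay: 50 nM final substrate added after a 15 min room-temperature compound preincubation with 10 nM enzyme. Signal taken at 0 min and again at 10 min.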
* marks the source's active call; other numbers are inactive results; ? = inconclusive; . = no result given; [ ] = dose if it differs, or a comment. Compounds with a hit are over-represented: about 2.8% of the library has one in this group of screens. Unless noted, calls follow the shape of the dose curve; as a rule, active = well fitted curve in the direction sought with a large enough effect; inconclusive = small, poorly fitted or top-dose-only effect, or another doubt; inactive = no such curve, though single readings can be large; an effect the other way counts as inactive or inconclusive.

SMILES	PI5P4K alpha inh	Pol iota inh	WRN inhibitor	Pol kappa inh	POLB inh	Pol eta inh
COc1ccc(OCC(=O)Nc2cc(NC(=O)c3ccco3)ccc2OC)cc1	2	-8%	-5%	-4%	6%	-6%
Cc1c(CN2CCCC(C)C2)c(O)n(CCO)c(=O)c1C#N (stereo not drawn)	-8	108%	-23%	-4%	?	-13%
CCOC(=O)/C=C1\SCC(=O)N1CC(=O)c1ccc[nH]1	-53*	?	-7%[11.6 µM]	?	20µM*	?
COc1ccccc1CCNC(=O)CSc1ccc(-c2ccco2)nn1	?	?	-10%	-23%	16µM*	-16%
Cc1cc(C(=O)Nc2cccc3ccccc23)co1	-2	16%	-8%	1%	3%	-7%
COC(=O)c1cc(C(=O)OC)cc(-n2c(C)cc(C=O)c2C)c1	-5	65%	-3%	-7%	7%	-20%
Nc1nnc(-c2cc3c(ccc4ccccc43)oc2=O)s1	.	.	.	.	22µM*	.
O=CNc1cc(-c2ccoc2)cn2c(-c3ccc(F)cc3)cnc12	-60*	.	-7%[57.1 µM]	.	.	.
Cc1ccc(Nc2nc3c([nH]2)c(=O)n(C)c(=O)n3C)cc1	.	24%	-14%	-7%	11%	-18%
CCOC(=O)C1CCN(c2ncnc3c2cnn3C)CC1	-10	-7%	7%	-5%	79µM*	-7%
CCCc1ccc(C(=O)O/N=C(\N)c2ccccn2)cc1	-65*	21%	2%[57.1 µM]	-4%	2%	-2%
CC1CCN(CCCNC(=O)c2cc(Sc3ccc(F)cc3)nc3ccccc23)CC1	.	?	.	-5%[60.1 µM]	-3%	-7%
O=C(C#Cc1ccccc1)c1ccc([N+](=O)[O-])cc1	-3	34%	32µM*	3%	16%	-14%
CCCCOc1ccc(C(=O)N/N=C/c2ccc(OCCN3CCCCC3)c(OC)c2)cc1	11	?	-2%[11.6 µM]	?	16µM*	?
CCCCCc1c(CC)ncn1CCc1ccccc1OC	-1	.	1%	.	.	.
CC1CCN(CCCNC(=O)c2cc3c(s2)-c2ccccc2OC3)CC1	-3	3%	-2%	13%	-19%	-16%
CCc1ccc(NCc2cc3cc(OC)c(OC)cc3n(CC(=O)Nc3cc(C)ccc3C)c2=O)cc1	.	16%	.	1%	6%	-9%
Cc1cc(C)c2c(N)c(C(=O)Nc3ncc(C)s3)sc2n1	-21	-11%	-25%	-25%	45µM*	-16%
COc1cc(/C=N/Nc2ccccc2[N+](=O)[O-])cc(OC)c1O	6	60%	-1%	5%	2%	-10%
COc1cccc2oc(-c3ccc(O)cc3)cc(=O)c12	.	.	.	-5%[19.4 µM]	.	.
Cc1[nH]c2ccccc2c1/C=N/Nc1nncn1N	5	5µM*	-2%	-5%	?	-23%
COc1ccc(C2C(C(C)=O)=C(C)N=c3s/c(=C/c4ccc5c(c4)OCO5)c(=O)n32)cc1 (stereo not drawn)	.	.	.	.	11µM*	.
CCc1ccc(OCCn2c(CCNC(=O)C3CCCCC3)nc3ccccc32)cc1	.	41%	.	-1%	.	.
CSc1nc(Nc2ccc(C)cc2)c(C#N)c(-c2ccccc2)n1	.	-4%	.	4%	-4%	-13%
O=C(Cc1ccc(-n2cccc2)cc1)NCc1cccs1	-30	-29%	-13%	-19%	45µM*	?
